Results from PubChem BioAssay (EPA / NIEHS).
Several values for one entry are separate records, joined by “and”; a condition that tells them apart may be missing. Identical values can stand only once. Records with an inconclusive call do not appear. Activity calls are given as the source filed them. The calls were made as follows, unless noted: active = hit-call score of the fitted dose curve at least 0.9, where 1 is the maximum; inconclusive = response in the unintended direction; inactive = score below 0.9.

Tests used:
[1] = molecular target: Estrogen receptor (Homo sapiens) (UniProt P03372); experiment: CCTE_Deisenroth_AIME_384WELL_LUC_Active: CCTE's 384-well Estrogen Receptor Transactivation Assay with AIME metabolic competence (ERTA luciferase; metabolism positive), Deisenroth Lab (AID 2284030)
Procedure, shortened: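 Chemicals (10-point, 0.002-200 uM) were first incubated 2 hours with alginate-immobilized induced male Sprague Dawley rat liver S9. The conditioned medium was then applied to VM7Luc4E2 cells for 24 hours, with ER luciferase induction read by luminescence relative to 17beta-estradiol.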

[2] = CCTE_Shafer_MEA_dev_firing_rate_mean: CCTE's Neural Network Formation Assay for Mean Firing Rate, Shafer Lab (AID 2284031; active = hit-call score of the fitted dose curve at least 0.9, where 1 is the maximum; inactive = score below 0.9;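 as to AC50: curve fitted for loss of firing so AC50 reflects decreased mean firing rate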)
Procedure, shortened: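 Read-out: spike count/recording length, averaged over active electrodes, then AUC across days 5, 7, 9, 12. Rat cortical cultures on MEA; continuous 12-day exposure, media and treatment renewed DIV 5, 9; DMSO baseline.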

[3] = CCTE_Shafer_MEA_dev_per_burst_spike_percent: CCTE's Neural Network Formation Assay for Percent of Spikes in a Burst, Shafer Lab (AID 2284032; active = hit-call score of the fitted dose curve at least 0.9, where 1 is the maximum; inactive = score below 0.9;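 as to AC50: fitted as a decrease in burst spike percentage below DMSO baseline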)
Procedure, shortened: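 Value is trapezoidal AUC over recordings on days 5, 7, 9 and 12 of the well-mean fraction of spikes falling in single-electrode bursts; rat cortical cultures exposed continuously from plating, treatment renewed DIV 5 and 9, fitted downward against DMSO.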

[4] = CCTE_Deisenroth_AIME_384WELL_CTox_Active: Cytotoxicity Assessment (CTOX) in CCTE's 384-well Estrogen Receptor Transactivation Assay with AIME metabolic competence (metabolism positive), Deisenroth Lab (AID 2284037);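 also: chemicals first conditioned 2 h by alginate-bound induced rat liver S9 before cells; activity means signal loss indicating cell death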
Procedure, shortened: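 Chemicals pre-incubated 2 hours with alginate-immobilised phenobarbital/beta-naphthoflavone-induced male Sprague Dawley rat liver S9, then conditioned medium applied 24 hour to VM7Luc4E2 cells. Viability by fluorogenic protease substrate; 10-point series 0.002 - 200 uM.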

[5] = molecular target: Estrogen receptor (Homo sapiens) (UniProt P03372); experiment: CCTE_Deisenroth_AIME_384WELL_LUC_Inactive: CCTE's 384-well Estrogen Receptor Transactivation Assay without AIME metabolic competence (ERTA luciferase; metabolism negative), Deisenroth Lab (AID 2284038);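 also: hits raise estrogen receptor luciferase signal so potencies reflect agonists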
Procedure, shortened: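 Metabolism-negative mode: AIME lids stamped in alginate-water, no hepatic S9. 2 h chemical incubation → medium onto VM7Luc4E2 ERTA, 24 h. Readout luciferase luminescence; gain-of-signal fit vs 17beta-estradiol. Conc. 0.002 - 200 uM.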

[6] = CCTE_Deisenroth_AIME_384WELL_CTox_Inactive: Cytotoxicity Assessment (CTOX) in CCTE's 384-well Estrogen Receptor Transactivation Assay without AIME metabolic competence (metabolism negative), Deisenroth Lab (AID 2284039);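 also: cell viability via live-cell protease substrate cleaved to fluorescent probe; cells exposed 24 h to medium preincubated 2 h with alginate-water beads without S9; loss of fluorescence signal means loss of viability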
Procedure, shortened: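 VM7Luc4E2 human breast cells received conditioned medium from a 2 h incubation of chemical with alginate-water microspheres (no S9), then were exposed 24 h. Viability was read as protease-substrate cleavage to a fluorescent probe; loss of signal was fitted bidirectionally over 0.002–200 uM.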

[7] = CCTE_Shafer_MEA_dev_active_electrodes_number: CCTE's Neural Network Formation Assay for Number of Active Electrodes, Shafer Lab (AID 2284040);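 also: potency for loss of active electrodes versus DMSO so lower counts are hits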
Procedure, shortened: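 Developing rat cortical networks on MEAs, exposed DIV 0–12. Value is the AUC of active-electrode counts (≥5 spikes/min) from days 5, 7, 9, 12, relative to DMSO.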

[8] = molecular target: Estrogen receptor (Homo sapiens) (UniProt P03372); experiment: CCTE_Deisenroth_AIME_384WELL_LUC_Shift: CCTE's 384-well Estrogen Receptor Transactivation Assay with AIME metabolic competence data shift (ERTA luciferase; difference in metabolism positive and negative), Deisenroth Lab (AID 2284041; active = hit-call score of the fitted dose curve at least 0.9, where 1 is the maximum; inactive = score below 0.9;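 also: shift is response with S9 minus without S9 so positive means metabolism raised ER signal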)
Procedure, shortened: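 Chemicals (0.002–200 uM, 10 points) pre-incubated 2 h with alginate-encapsulated induced male Sprague Dawley rat liver S9 or S9-free, then medium applied 24 h to VM7Luc4E2 cells; luciferase. Endpoint is per-concentration difference, S9-positive minus negative.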

[9] = CCTE_Shafer_MEA_dev_burst_rate: CCTE's Neural Network Formation Assay for Burst Rate, Shafer Lab (AID 2284042; active = hit-call score of the fitted dose curve at least 0.9, where 1 is the maximum; inactive = score below 0.9;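 as to AC50: potency for loss of burst rate below DMSO control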)
Procedure, shortened: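 Rat primary cortical cultures on PEI/laminin MEA; compound from plating, re-dosed at DIV 5, 9 media change. Single-electrode bursts/recording length, well mean of active electrodes; AUC over DIV 5–12 recordings; loss-of-signal vs DMSO.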

[10] = CCTE_Shafer_MEA_dev_bursting_electrodes_number: CCTE's Neural Network Formation Assay for Number of Bursting Electrodes, Shafer Lab (AID 2284043);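 also: potency is for loss of bursting electrodes relative to DMSO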
Procedure, shortened: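 Rat cortical primary neurons, 48-well MEA, 16 electrodes/well; dosing DIV 0–12, re-dosed with full media change DIV 5, 9. Recordings DIV 5/7/9/12, AxIS adaptive spike detector; bursting electrode = ≥1 burst/2 min. AUC across days; loss of signal vs DMSO.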

Measured: AC50

Sequence of Estrogen receptor (Homo sapiens) (P03372 whole entry, looked up): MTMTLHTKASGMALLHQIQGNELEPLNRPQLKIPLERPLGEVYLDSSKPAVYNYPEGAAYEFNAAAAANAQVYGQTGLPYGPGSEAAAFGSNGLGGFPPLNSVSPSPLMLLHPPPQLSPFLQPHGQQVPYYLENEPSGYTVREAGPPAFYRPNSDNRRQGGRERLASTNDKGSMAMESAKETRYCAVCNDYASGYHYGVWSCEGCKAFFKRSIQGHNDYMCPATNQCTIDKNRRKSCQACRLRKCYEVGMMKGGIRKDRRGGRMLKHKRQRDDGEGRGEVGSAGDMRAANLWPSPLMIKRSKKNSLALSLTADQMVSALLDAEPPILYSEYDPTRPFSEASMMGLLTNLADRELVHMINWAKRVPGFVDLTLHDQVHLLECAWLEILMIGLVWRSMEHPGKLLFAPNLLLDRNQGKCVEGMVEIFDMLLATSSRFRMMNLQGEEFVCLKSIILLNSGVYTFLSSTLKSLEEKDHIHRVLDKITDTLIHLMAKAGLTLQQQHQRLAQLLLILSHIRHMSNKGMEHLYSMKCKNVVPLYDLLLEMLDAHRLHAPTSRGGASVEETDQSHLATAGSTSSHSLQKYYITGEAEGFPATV

CC(C)(C)c1cc(O)ccc1O
inactive: [2] | [9]
active: [1] 0.000221 µM | [3] 10 µM | [4] 137 µM | [5] 0.000233 µM | [6] 100 µM | [7] 6.05 µM | [8] 30.7 µM | [10] 6.04 µM

CCC(=O)C(CC(C)N(C)C)(c1ccccc1)c1ccccc1 (stereo not given)
active: [2] 3.42 µM | [3] 7.25 µM | [7] 3.55 µM | [9] 4.16 µM | [10] 4.45 µM

C[C@@H]1C[C@@H]([C@H](O)CC2CC(=O)NC(=O)C2)C(=O)[C@@H](C)C1
inactive: [6]
active: [4] 28.5 µM

O=C(NCO)NCO
inactive: [1] | [4] | [5] | [8]

CCCCCCCCSC(=O)Oc1cc(Cl)nnc1-c1ccccc1
inactive: [1] | [4] | [5] | [6] | [8]

COP(=O)(OC)O/C(=C\Cl)c1cc(Cl)c(Cl)cc1Cl
active: [4] 100 µM | [6] 100 µM | [7] 78.5 µM and 51.5 µM | [10] 79.3 µM and 51.5 µM
not listed: [1]
inactive: all other assays above
